Source: PubChem (National Center for Advancing Translational Sciences (NCATS))
TGFb inhibitor: blocks TGF-b signaling. 410,000 tested, 1.2% active. Potency, µM (series often up to 46.1 µM), hits mostly inhibitors. HepG2 CAGA-GFP TGF-b/SMAD3 reporter, GFP fluorescence, 18 h; TGF-beta stimulated, 500 pg/mL final; note: nearly all actives have a fitted effect of over 65% in size
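Using HEPG2 CAGA-GFP reporter cells at 1000 cells/well, we pinned test compounds, stimulated with recombinant TGF-beta (500 pg/mL final) and measured total well GFP after 18 h.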
TDP1 cell noCPT: qHTS for Inhibitors of human tyrosyl-DNA phosphodiesterase 1 (TDP1): qHTS in cells in absence of CPT | AID 686978, 2013 | Potency, µM (series often up to 46.2 µM), usual class: inhibitors | DT40 Tdp1-/- hTDP1 cells, no CPT, ATP luminescence, 48 h | 420,000 tested, 15% active; note: nearly all actives have a fitted effect of over 55% in size
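Cells were dispensed at 400 per well, compounds added by pin tool, plates incubated ≥48 hr at 37 °C, then CellTiter-Glo added for 30 min at room temperature before luminescence reading. Line: DT40 Tdp1-/- complemented with hTDP1; camptothecin omitted.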
HepG2 viability: HepG2 cytotoxicity, counter-screen for TGF-b inhibitors; HepG2 CAGA-GFP viability, ATP luminescence, 18 h; Potency, µM (highest dose often 46.1 µM), hits mostly cytotoxic; 410,000 tested, 0.76% active; AID 588856
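CellTiter-Glo luminescence gave cytotoxicity after 18 hours at 37 degrees C. The cells were HepG2 CAGA-GFP in 1% FBS DMEM, stimulated with 500 pg/mL TGF-beta after compound addition. %Activity was normalised to no-cell wells (complete cell-killing) and DMSO (no toxicity), and curves were fitted and classified.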
HT1080NT lethal: kills 2HG-producing HT-1080-NT fibrosarcoma cells | HT-1080-NT fibrosarcoma viability, CellTiter-Glo ATP luminescence, 48 h | Potency, µM (top dose mostly 46.1 µM), hits mostly cytotoxic | 360,000 tested, 1.6% active;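 note: NT is the 2HG producing partner of a matched IDH1 knockdown line; nearly all actives have a fitted effect of over 55% in size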
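Compounds were tested in concentration-response format on HT-1080-NT cells for 48 hours at 37 degrees C. Cell viability came from CellTiter-Glo luminescence; curves were classified by r2, response magnitude and activity.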
DT40 TDP1 CPT: DT40-hTDP1 cell growth loss with CPT. chicken DT40 Tdp1-/-;hTDP1 cells + 20 nM CPT, ATP luminescence, 48 h. Potency, µM (titrated, usually from 46.2 µM), actives largely listed as inhibitors. 420,000 tested, 12% active. AID 686979; note: nearly all actives have a fitted effect of over 55% in size
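Cell growth measured by CellTiter-Glo luminescence after a minimum 48 h, 37 C compound exposure with 20 nM CPT in Tdp1-knockout DT40 cells stably expressing hTDP1, seeded 400/well; qHTS titration format.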
HT1080 IDH1KD tx: HT-1080 IDH1 knockdown cell toxicity (counter line). 360,000 tested, 2% active. Potency, µM (doses to about 46.1 µM), hits mostly cytotoxic. HT-1080 IDH1 knockdown viability, ATP luminescence, 48 h. AID 686971
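HT-1080-IDH1KD cells (IDH1 knocked down), 750/well in RPMI with 5% FBS, treated with compound 48 h at 37 degrees C. Viability by CellTiter-Glo luminescence, normalised to DMSO and no-cell wells; concentration-response curves classed.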
Numbers stand for hits; n = inactive; u = inconclusive; x = no result given; [ ] = remark or other dose. In the library only some 17% were active in any assay of this set; here they are far more common. Calls come from the whole dose curve; as a rule, active = well fitted curve in the direction sought with a large enough effect; inconclusive = small, poorly fitted or top-dose-only effect, or another doubt; inactive = no such curve, though single readings can be large; an effect the other way counts as inactive or inconclusive.

SMILES	TGFb inhibitor	TDP1 cell noCPT	HepG2 viability	HT1080NT lethal	DT40 TDP1 CPT	HT1080 IDH1KD tx
CC(C)C(=O)NCCc1nc2ccccc2n1CCc1ccccc1	n	21µM	n	n	u	n
CCNc1ncc2nc(-c3ccc(Cl)cc3)c(=O)n(Cc3cccc(OC)c3)c2n1	x	n	x	x	n	x
COC(=O)/C(C#N)=C1/SC=C(C)N1c1ccccc1	n	n	n	n	n	n
COc1cccc(NC(=O)N2CCC(CN3CCOCC3)CC2)c1	n	n	n	x	n	x
CC1CCCN(S(=O)(=O)c2ccc(S(=O)(=O)N3CCCN(Cc4ccccc4)C3)cc2)C1 (stereo not drawn)	n	u	n	n	16.4µM	n
C=C(C)COc1ccc2c(c1)CCC1C2CCC2(C)C(=O)C(=NO)CC12 (stereo not drawn)	n	u	n	n	16µM	u
O=c1c2ccccc2nc(/C=C/c2ccccc2)n1CCCO	n	u	n	n	u	n
CCC(C)NCCOCCOc1ccc(Cl)c2ccccc12 (stereo not drawn)	u	18µM	n	16µM	9.2µM	21µM
COc1ccccc1NS(=O)(=O)c1cccc(NC(=O)c2cncc(Br)c2)c1	n	18µM	n	u	u	u
CN(C)c1ccc(Cc2cc3c(O)ccc(O)c3cc(Cc3ccc(N(C)C)cc3)c2=O)cc1	u	4.1µM	n	n	3.7µM	u
O=c1n(Cc2ccccc2)c(O)c2n1Cc1ccccc1N=C2c1ccccc1	n	u	n	n	n	n
COc1cc(NC(=O)c2cccc3c2C(=O)N(C2CCCCC2)C3)cc(OC)c1	n	u	n	x	n	x
O=C(NNc1c2ccccc2nc2ccccc12)c1ccc(Cl)cc1	n	11.6µM	n	n	u	n
COc1ccc(S(=O)(=O)N2CCC(C(=O)NCc3cccnc3)CC2)cc1Cl	n	n	n	n	n	n
COc1ccc(-c2cc3ccc(O)c(CN4CCCC(C)C4)c3oc2=O)cc1 (stereo not drawn)	n	16µM	n	x	u	x
COc1ccccc1C(c1nnnn1C(C)(C)C)N1CCCCCC1 (stereo not drawn)	u	18.4µM	n	n	20.6µM	n
COc1cccc(NC(=O)CN2CCN(S(=O)(=O)c3ccc(F)cc3)CC2)c1	n	n	n	n	n	n
O=C(Nc1ccccc1N1CCOCC1)C1CCN(S(=O)(=O)c2ccccc2F)CC1	n	n	n	n	n	n
Cc1cnc2nc(-c3ccccc3)ccc2c1	n	u	n	n	u	n
CN(C)c1nc(SCC(=O)Nc2ccccc2)nc(N2CCOCC2)n1	n	n	n	n	n	n
COc1cc(/C=C/c2cc(C(F)(F)F)[nH]c(=O)n2)cc(OC)c1OC	u	u	n	u	u	29µM
O=C(Nc1ccc2nc(SCC(=O)N3CCCC3)sc2c1)c1ccccc1	u	n	n	x	n	x
O=C(CS(=O)(=O)c1ccccc1)N(CCCN1CCOCC1)c1nc2c(F)cccc2s1	n	n	n	n	n	n
Cn1c(=O)c2c(-c3ccccc3)n(-c3cc([N+](=O)[O-])ccc3O)cc2n(C)c1=O	n	n	n	n	n	n
CN(C)C(=O)c1ccc(-c2ccc3ncnc(N4CCNCC4)c3c2)cc1	x	n	x	x	n	x
SMILES	TGFb inhibitor	TDP1 cell noCPT	HepG2 viability	HT1080NT lethal	DT40 TDP1 CPT	HT1080 IDH1KD tx
O=c1c2c(nc3cc(-c4cccc(Cl)c4)[nH]n13)CCC2	n	u	n	n	u	n
O=C(N1CCCCC1)N1CCN(C(c2ccccc2)c2ccccc2)CC1	n	u	n	n	u	n
O=C(Nc1nnc(-c2ccco2)o1)c1ccc(S(=O)(=O)N2CCCCC2)cc1	n	13µM	n	n	20.6µM	n
O=C1NC[C@H](Cc2ccccc2)N(C[C@@H]2CCCN2C[C@H](Cc2ccccc2)N2C[C@H](Cc3ccccc3)N(CC3CCCCC3)C(=O)C2=O)C1=O	18µM	23µM	n	u	16µM	u
Fc1ccccc1CNC(=S)Nc1cccc(C(F)(F)F)c1	u	23µM	n	n	u	n
COc1ccc2oc(=O)cc(CN3CCN(Cc4ccccc4)CC3)c2c1	u	u	n	n	u	n
CCC(C)NCCCOc1ccc(C)cc1OC (stereo not drawn)	n	n	n	n	n	n
CC1CCCN(Cc2c(O)ccc3c2O/C(=C\c2ccco2)C3=O)C1 (stereo not drawn)	n	26µM	n	n	15µM	n
Cc1cccn2c(=O)c(C(=O)NC(C)c3ccccc3)c(O)nc12 (stereo not drawn)	n	u	n	x	18.4µM	x
Oc1ccc(C[C@@H](CN2CCCC2CN2C(=S)NC[C@@H]2Cc2ccccc2)N2C[C@H](Cc3ccccc3)N(CC3CCCCC3)C2=S)cc1 (stereo partly drawn)	x	21µM	x	n	15µM	n
O=C(NC1CCCCC1)c1sc(=S)n2c1[nH]c(=O)c1ccccc12	u	23µM	n	u	16µM	u
CC1(c2nnnn2C2CCCC2)CCC(=O)N1c1ccc2c(c1)OCCO2 (stereo not drawn)	x	n	x	n	n	n
CCOc1cc(Br)c(CC(=O)NC2CCCCCC2)cc1OCC	n	21µM	n	n	u	n
Cc1ccc(OCC(=O)Nc2cc(C)on2)c([N+](=O)[O-])n1	n	n	n	n	n	n
COc1ccc2c(c1)CCc1cnc(-n3ncc(C(=O)NCc4cc(C)no4)c3C3CC3)nc1-2	x	n	x	x	n[9.04 µM]	x
CCOC1=C2[C@@H](CN(S(=O)(=O)c3ccc(C)cc3)[C@H]2c2cccc3ccccc23)[C@H]2C(=O)N(C3CCCCC3)C(=O)[C@H]2C1	n	10µM	n	n	13µM	n
CN(c1ccccc1)C1CCCCC1NS(=O)(=O)c1ccc(Cl)cc1 (stereo not drawn)	11µM	23µM	n	n	u	u
CC(=O)c1cc2c(cc1NS(=O)(=O)c1ccc(C)cc1)OCCO2	n	21µM	n	u	23µM	16µM
